# For some assays here: Potency and affinity values are given separately.
# Experiments:
# Set-up in all cases: scale not given: direction of the effect not stated beside the values
# [1] = target: Protein translocase subunit SecA (Escherichia coli (strain K12)) (UniProt P10408); assay: Assay to Identify E. coli SecA ATPase Inhibitors; format: functional; details: 30 µM
# [2] = target: T1, Ubiquitin-activating enzyme e1, putative (Leishmania donovani (strain BPK282A1)) (UniProt E9BSI1); assay: Leishmania donovani Ubiquitin Activating Enzyme (LdE1); format: functional; details: 30 µM
# T1 sequence (whole entry): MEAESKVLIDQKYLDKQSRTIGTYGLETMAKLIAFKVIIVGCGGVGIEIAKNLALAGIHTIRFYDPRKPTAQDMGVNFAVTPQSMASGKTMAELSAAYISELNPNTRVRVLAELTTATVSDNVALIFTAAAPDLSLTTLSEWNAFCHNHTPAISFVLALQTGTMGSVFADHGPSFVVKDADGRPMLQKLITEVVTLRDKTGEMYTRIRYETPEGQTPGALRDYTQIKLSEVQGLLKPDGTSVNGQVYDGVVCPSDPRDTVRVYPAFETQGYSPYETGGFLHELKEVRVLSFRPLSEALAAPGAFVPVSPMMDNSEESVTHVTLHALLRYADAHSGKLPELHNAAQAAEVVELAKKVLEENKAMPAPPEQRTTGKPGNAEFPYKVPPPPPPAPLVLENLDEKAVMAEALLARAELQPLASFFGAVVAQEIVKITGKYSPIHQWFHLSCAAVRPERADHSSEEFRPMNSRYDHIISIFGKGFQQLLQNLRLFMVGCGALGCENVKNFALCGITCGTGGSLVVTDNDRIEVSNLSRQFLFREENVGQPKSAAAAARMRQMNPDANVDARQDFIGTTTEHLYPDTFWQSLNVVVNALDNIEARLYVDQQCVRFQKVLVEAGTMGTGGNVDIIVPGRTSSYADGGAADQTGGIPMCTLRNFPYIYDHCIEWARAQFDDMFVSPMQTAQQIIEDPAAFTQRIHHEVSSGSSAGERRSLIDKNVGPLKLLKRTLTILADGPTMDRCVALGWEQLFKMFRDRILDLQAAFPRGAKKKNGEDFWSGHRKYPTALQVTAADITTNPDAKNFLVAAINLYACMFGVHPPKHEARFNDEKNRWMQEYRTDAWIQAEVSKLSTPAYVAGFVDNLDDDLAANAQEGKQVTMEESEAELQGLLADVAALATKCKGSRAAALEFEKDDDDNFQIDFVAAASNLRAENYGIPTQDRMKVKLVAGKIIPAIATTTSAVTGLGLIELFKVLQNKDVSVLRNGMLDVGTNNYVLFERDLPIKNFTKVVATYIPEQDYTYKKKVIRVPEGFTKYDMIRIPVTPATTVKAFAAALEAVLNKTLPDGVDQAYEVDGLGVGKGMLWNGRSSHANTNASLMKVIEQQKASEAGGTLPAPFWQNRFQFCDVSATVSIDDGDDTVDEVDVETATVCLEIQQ
# [3] = target: AMP-activated protein kinase, AMPK (Homo sapiens) (UniProt P54646+O43741+P54619+Q9UGJ0+Q9Y478+Q13131+Q9UGI9); assay: AMP-dependent Kinase enzyme assay. An in vitro enzyme assay that detects ADP turnover that is directly proportional to AMPK activity. This uses naive AMPK that is activated during the assay with MK-8722; format: functional; details: 30 µM
# [4] = target: Sialic acid-binding Ig-like lectin 9 (Homo sapiens) (UniProt Q9Y336); assay: Hs-Siglec9 ALPHAscreen SOP 20170721; details: 10 µM
# Sialic acid-binding Ig-like lectin 9 (Homo sapiens), sequence (Q9Y336 whole entry): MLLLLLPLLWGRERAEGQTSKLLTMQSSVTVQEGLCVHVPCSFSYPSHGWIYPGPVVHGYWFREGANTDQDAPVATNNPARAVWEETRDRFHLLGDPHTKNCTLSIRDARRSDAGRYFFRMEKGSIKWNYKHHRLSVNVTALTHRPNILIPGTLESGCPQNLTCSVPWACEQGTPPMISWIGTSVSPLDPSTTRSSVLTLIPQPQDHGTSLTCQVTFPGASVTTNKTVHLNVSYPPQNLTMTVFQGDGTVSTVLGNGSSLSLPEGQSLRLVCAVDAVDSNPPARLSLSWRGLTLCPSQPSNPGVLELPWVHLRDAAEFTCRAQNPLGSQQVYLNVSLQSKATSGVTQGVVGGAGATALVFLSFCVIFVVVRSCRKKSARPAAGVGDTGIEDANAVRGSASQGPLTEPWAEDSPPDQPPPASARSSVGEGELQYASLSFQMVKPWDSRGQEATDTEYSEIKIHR
# Trypanosoma cruzi = assay: Trypanosoma cruzi phosphomannomutase and mannose-1-phosphate guanylyltransferase assay; format: functional; details: 10 µM
# [5] = target: T2, Arginase-2, mitochondrial (Homo sapiens) (UniProt P78540); assay: in vitro enzyme assay to detect the production of urea directly proportional to the activity of Arginase II; format: functional; details: 33.3 µM; note: in the data most compounds retested in dose-response had high values
# T2 sequence (whole entry): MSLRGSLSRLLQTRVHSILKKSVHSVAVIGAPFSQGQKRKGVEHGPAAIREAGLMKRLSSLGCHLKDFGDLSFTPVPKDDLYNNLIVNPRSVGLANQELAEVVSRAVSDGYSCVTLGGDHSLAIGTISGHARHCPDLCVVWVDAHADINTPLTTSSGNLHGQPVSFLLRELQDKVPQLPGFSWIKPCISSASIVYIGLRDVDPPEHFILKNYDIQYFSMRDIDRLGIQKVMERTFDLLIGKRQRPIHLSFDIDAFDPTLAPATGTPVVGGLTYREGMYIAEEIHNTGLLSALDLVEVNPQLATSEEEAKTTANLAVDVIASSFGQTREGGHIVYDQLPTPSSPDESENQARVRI
# [6] = target: T3, Proteasome subunit beta (Trypanosoma cruzi) (UniProt O96673); assay: Trypanosoma cruzi proteasome chymotrypsin-like activity (TcProtChymo) assay.; note: in the data most compounds retested in dose-response had high values; format: functional; details: 9.37 µM
# T3 sequence (whole entry): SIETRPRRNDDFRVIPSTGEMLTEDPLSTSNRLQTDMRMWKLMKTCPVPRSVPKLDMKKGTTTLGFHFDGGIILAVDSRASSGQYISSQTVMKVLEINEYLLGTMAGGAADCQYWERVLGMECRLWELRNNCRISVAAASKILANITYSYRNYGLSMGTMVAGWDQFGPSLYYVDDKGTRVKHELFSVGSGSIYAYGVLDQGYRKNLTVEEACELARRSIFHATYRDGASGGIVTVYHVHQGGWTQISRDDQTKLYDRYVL
# Homo sapiens = species on record: Homo sapiens; assay: To identify inhibition of the IFN signalling (Jak-Stat) pathway via expression of an eGFP reporter gene under the control of an IFN-stimulated response element (ISRE) containing MxA promoter.; format: functional; details: 30 µM
# [7] = target: T4, Tyrosyl-tRNA synthetase, putative (Trypanosoma cruzi (strain CL Brener)) (UniProt Q4DSP6); assay: Trypanosoma cruzi tyrosyl tRNA synthetase (TcYRS) _High Tyrosine SOP; format: functional; details: 30 µM; note: in the data most compounds retested in dose-response had high values
# T4 sequence (whole entry): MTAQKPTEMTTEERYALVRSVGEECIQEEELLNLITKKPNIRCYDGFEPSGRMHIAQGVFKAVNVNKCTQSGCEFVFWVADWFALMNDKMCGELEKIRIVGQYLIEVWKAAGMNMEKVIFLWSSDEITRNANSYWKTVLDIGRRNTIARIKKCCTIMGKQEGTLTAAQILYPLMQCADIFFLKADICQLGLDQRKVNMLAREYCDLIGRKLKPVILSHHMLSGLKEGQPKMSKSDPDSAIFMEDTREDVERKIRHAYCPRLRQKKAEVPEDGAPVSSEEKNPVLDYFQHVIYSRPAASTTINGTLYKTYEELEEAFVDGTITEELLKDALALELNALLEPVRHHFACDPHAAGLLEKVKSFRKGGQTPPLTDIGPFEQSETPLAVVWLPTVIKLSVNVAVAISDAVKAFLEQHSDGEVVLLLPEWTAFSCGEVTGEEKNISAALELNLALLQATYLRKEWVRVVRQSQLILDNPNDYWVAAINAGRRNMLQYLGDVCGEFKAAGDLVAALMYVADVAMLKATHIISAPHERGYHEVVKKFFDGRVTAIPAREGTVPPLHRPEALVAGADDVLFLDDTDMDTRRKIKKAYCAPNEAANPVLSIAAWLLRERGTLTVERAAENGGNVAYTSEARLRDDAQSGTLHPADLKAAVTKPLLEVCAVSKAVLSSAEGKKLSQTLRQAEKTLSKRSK
# [8] = target: T4, Tyrosyl-tRNA synthetase, putative (Trypanosoma cruzi (strain CL Brener)); assay: Trypanosoma cruzi tyrosyl tRNA synthetase (TcYRS) SOP; format: functional; details: 30 µM
# [9] = target: Chromo domain-containing protein 1 (Saccharomyces cerevisiae (strain ATCC 204508 / S288c) (Baker's yeast)) (UniProt P32657); assay: ScCHD-1 Enzyme Inhibition Assay; format: functional; details: 30 µM; note: in the data most compounds retested in dose-response had high values
# Chromo domain-containing protein 1 (Saccharomyces cerevisiae (strain ATCC 204508 / S288c) (Baker's yeast)), sequence (P32657 whole entry, the tested form may be a part): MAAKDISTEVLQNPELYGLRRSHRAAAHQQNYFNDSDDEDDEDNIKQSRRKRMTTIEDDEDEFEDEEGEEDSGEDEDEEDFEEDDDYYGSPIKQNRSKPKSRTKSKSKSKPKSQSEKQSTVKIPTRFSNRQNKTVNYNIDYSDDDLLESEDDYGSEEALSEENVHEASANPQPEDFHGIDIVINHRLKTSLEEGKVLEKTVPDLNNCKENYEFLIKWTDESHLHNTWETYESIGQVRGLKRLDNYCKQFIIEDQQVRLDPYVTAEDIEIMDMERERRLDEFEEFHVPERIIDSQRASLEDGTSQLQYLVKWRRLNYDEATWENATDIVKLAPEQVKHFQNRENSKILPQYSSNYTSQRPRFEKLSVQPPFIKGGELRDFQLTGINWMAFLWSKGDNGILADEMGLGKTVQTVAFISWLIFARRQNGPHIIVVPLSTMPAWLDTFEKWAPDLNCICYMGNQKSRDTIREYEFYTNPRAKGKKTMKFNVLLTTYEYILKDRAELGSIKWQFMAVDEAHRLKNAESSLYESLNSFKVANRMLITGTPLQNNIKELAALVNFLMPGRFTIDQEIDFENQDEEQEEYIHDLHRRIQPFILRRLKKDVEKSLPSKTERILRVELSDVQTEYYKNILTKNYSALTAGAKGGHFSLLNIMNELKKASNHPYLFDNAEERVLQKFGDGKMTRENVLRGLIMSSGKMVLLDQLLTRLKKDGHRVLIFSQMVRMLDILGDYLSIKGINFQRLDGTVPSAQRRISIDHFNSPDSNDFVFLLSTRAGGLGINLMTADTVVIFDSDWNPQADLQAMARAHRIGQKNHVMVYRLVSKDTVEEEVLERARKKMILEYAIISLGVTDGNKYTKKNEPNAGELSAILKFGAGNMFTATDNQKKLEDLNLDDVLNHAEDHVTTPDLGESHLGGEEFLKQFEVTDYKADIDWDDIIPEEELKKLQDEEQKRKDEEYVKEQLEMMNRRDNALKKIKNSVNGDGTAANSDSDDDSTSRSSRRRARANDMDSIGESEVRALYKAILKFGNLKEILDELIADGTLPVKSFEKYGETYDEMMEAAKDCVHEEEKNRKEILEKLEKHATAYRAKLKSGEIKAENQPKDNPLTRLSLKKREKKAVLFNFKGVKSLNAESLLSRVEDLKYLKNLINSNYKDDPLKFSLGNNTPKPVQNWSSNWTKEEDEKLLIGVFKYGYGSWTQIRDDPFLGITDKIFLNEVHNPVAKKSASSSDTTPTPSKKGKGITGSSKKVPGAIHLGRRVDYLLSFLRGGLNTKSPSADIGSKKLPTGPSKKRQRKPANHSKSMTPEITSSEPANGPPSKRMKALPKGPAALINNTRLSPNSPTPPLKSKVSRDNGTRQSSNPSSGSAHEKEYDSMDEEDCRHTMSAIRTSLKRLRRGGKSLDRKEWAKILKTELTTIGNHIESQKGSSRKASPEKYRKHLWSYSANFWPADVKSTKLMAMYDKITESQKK
# Protein translocase subunit SecA (Escherichia coli (strain K12)), sequence (P10408 whole entry): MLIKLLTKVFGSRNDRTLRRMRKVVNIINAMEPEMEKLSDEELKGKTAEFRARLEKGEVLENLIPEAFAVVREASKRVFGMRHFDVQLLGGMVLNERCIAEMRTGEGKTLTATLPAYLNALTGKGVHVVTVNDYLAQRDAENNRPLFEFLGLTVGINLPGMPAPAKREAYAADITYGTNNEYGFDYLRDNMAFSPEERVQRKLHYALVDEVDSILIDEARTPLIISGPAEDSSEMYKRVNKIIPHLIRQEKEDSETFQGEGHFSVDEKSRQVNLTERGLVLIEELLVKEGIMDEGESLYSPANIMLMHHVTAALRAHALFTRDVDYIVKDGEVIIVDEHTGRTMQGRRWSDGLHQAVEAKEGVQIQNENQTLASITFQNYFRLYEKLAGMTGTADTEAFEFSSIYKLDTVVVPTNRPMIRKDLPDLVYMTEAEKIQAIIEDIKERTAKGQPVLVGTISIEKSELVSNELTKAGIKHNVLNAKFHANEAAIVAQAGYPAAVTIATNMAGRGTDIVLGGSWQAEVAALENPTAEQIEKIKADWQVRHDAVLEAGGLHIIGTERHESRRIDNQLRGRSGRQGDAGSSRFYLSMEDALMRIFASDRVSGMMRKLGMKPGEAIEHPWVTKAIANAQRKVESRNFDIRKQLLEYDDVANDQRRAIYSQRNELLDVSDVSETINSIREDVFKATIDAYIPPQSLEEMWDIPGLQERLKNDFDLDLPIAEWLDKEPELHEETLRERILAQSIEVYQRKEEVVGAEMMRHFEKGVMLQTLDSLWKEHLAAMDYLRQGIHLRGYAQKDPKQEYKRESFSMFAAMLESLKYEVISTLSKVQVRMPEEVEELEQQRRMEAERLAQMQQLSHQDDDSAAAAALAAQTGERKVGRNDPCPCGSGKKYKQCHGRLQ
SMILES,Percent Effect [1],Percent Effect [2],Percent Effect [3],Percent Effect [4],Percent Effect (Trypanosoma cruzi),Percent Effect [5],Percent Effect [6],Percent Effect (Homo sapiens),Percent Effect [7],Percent Effect [8],Percent Effect [9]
Cc1nn(C)c(Cl)c1C1CCCN1C(=O)c1ccc2nncn2c1 (stereo not given),-3.02%,0%,2.19%,-4.7%,-4.25%,0%,3.6%,-2.92%,-4.43%,-6.17%,-0.833%
CCC1CN(Cc2ccccc2)CCN1Cc1nnc(C2CCC2)o1 (stereo not given),-1.22%,2.74%,-2.21%,8.69%,6.07%,5.91%,1.95%,-3.45%,1.07%,5%,-0.293%
COCCN1C(=O)CO[C@H]2CN(Cc3c[nH]nc3-c3ccccc3)C[C@@H]21,-5.09%,12.2%,8.07%,9.93%,2.77%,-5.8%,2.34%,19.6%,2.15%,6.49%,-22.8%
Cc1cnn(CC2CCCN2C(=O)c2cnc3n[nH]c(C)c3c2)c1 (stereo not given),-6.55%,16.5%,0.256%,-4.46%,2.36%,0.645%,7.55%,2.33%,3.12%,20.2%,-32.5%
CCOc1cccc2c1OCC(C(=O)NS(=O)(=O)c1ccc(Cl)cc1)=C2,-8.58%,-2.7%,102%,7.55%,-5%,-5.61%,-2.52%,18.9%,-23.1%,-33.3%,-6.64%
O=C(C1CCC1)N1CCC2(COCc3cnc(N4CCOCC4)nc32)C1 (stereo not given),2.09%,13.3%,-2.58%,-6.19%,0.772%,-59.7%,9.23%,-2.75%,2.08%,12.5%,-9.27%
CC(=O)N1CCN(S(=O)(=O)c2ccc(C)c(F)c2)CC1,-4.54%,10.5%,2.19%,-1.23%,5.75%,9.47%,13.1%,12.6%,2.13%,15.6%,-3.17%
O=C(NC1(c2cccc(F)c2)CCOCC1)c1ccoc1,-5.15%,5.2%,-0.889%,5.11%,2.46%,-6.9%,1.33%,-3.68%,2.15%,8.64%,-3.25%
CC(Cc1ccco1)NC(=O)Nc1cnn(CC(N)=O)c1 (stereo not given),1.02%,6.33%,5.31%,0.769%,-6.67%,2.8%,11%,9.49%,4.17%,7.59%,-2.83%
Brc1cc2c(cc1CN1CCC(N3CCCCC3)CC1)OCCO2,-3.24%,-1.39%,-9.98%,-5.8%,-0.291%,5.74%,10.7%,2.68%,5.26%,10.3%,-2.58%

# — ChEMBL document CHEMBL3988442, “University of Dundee, Small-Polar-MMV Screening Library” (2021)
